Results with a measured potency or affinity are listed apart. The source made the active and inactive calls.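 The calls were made as follows: active = absorbance falls by 30% or more versus neutral controls, with a potency fitted within twice the top valid dose; inconclusive = no clear call, values can overlap the other calls; inactive = change opposite to expected direction, plus the rest.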
molecular target: Protein disulfide-isomerase (Homo sapiens) (UniProt P07237); experiment: inhibition of PDI-driven insulin aggregation – biochemical, turbidity, absorbance, cherry-picked samples, dose response (AID 602350); details: recombinant PDI insulin aggregation, absorbance 650 nm, 90 min; series mostly up to 19.5 µM; activity change, negative = inhibition: at the top concentration;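 also: 0% = neutral controls and -100% = rutin hydrate positive control wells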
Sequence (P07237 whole entry, looked up): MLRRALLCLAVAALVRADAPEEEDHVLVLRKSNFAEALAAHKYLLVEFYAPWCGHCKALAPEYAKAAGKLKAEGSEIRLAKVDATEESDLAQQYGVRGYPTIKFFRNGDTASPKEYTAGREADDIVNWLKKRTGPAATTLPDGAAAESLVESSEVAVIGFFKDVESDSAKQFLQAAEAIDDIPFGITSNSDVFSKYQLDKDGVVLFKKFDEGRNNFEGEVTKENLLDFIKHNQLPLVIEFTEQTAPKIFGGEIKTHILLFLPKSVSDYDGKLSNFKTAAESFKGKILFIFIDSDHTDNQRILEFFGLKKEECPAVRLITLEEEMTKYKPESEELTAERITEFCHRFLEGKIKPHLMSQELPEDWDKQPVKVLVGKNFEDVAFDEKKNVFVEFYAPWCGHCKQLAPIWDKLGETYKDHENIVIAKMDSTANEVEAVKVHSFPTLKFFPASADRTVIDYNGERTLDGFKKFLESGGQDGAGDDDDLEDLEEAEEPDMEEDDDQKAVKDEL

Activity change, negative = inhibition, inactive:
CCOC(=O)c1ccc(NC(=O)C2(c3ccc(Cl)cc3)CCCC2)cc1 -0.339%
Cc1[nH]c2ccc(C(=O)NC3CCCC3)cc2c1C 0.629%
O=C1CCC(=O)N1c1nc2nc(-c3ccccc3)cc(-c3ccccc3)n2n1 -3.29%
CCCCC(=O)OC1CCC2C3CCc4cc(O)ccc4C3CCC12C (centres undefined) -0.743%
CCN(CC(=O)Nc1ccc2c(c1)OCCO2)C(=O)CC1CCCC1 0.091%
COc1ccc(/C(C)=N/NC(=O)CNC(=O)c2cccs2)cc1 30.1%
O=S(=O)(c1cc(F)ccc1F)N1CCN(c2ncccn2)CC1 0.899%
Cc1ccc(S(=O)(=O)N2CCC(C(=O)Nc3ccc(S(=O)(=O)N4CCCC4)cc3)CC2)cc1 4.28%
COc1ccc(OCCN2CCC(C(=O)NC(c3ccsc3)c3ccccc3C)CC2)cc1 (centres undefined) 14.1%
COc1ccc(C2c3ccc(O)cc3Oc3ncn4nc(-c5cccnc5)nc4c32)cc1OC (centres undefined) -1.67%
CN1C(=O)NC(c2ccccc2)C2=C1CN(c1cccc(C(F)(F)F)c1)C2=O (centres undefined) 12.6%
C[C@@H]1CN([C@H](C)CO)C(=O)Cc2cc(NC(=O)Nc3ccccc3)ccc2O[C@H]1CN(C)Cc1ccccc1 3.58% [at 21 µM]
COc1ccc(S(=O)(=O)NCC(c2ccc(F)cc2)N2CCOCC2)cc1Br (centres undefined) -1.36%
C[C@@H]1CN([C@@H](C)CO)C(=O)c2cccc(NS(C)(=O)=O)c2O[C@@H]1CN(C)Cc1ccc(Oc2ccccc2)cc1 -12.7%
COC(=O)c1ccc(COC(=O)CSCC(=O)Nc2ccc(C)cc2C)cc1 5.37%
Oc1cccc(-c2nc3c4c(ncn3n2)-c2ccccc2CC42CCCC2)c1 -1.88%
COc1ccc(/C=C/C(=O)c2cc(F)ccc2OC(=O)c2ccccc2OC)cc1OC 0.173%
CCC(=O)N1CCc2cc(S(=O)(=O)CCC(=O)NCc3ccco3)ccc21 0.455%
Cc1cc(C)cc(OCC(=O)Nc2ccccc2C(=O)N2CCOCC2)c1 16%
O=C(NCc1ccccc1CN1CCCC1)c1cc2ccccc2o1 -3.18%
COc1ccc(/C=C2\Sc3ccc(C(=O)NCCCN4CCCC4)cc3N(C)C2=O)cc1OC 3.6%
C[C@H](CO)N1C[C@H](C)[C@@H](CN(C)Cc2ccccc2)Oc2ccc(NC(=O)Nc3ccccc3)cc2CC1=O -16.7%
COc1ccccc1NC(=O)c1ccc(NC(=O)COC(=O)c2cccnc2Cl)cc1 4.95%
CCOc1ccc(NC(=O)CCc2nnc3ccc(N4CCN(C)CC4)nn23)cc1 6.03%
CC[C@]12c3[nH]c4cc(-c5ccco5)ccc4c3CCN1C(=O)[C@@H](CC(=O)NCc1ccc(OC)c(OC)c1)C[C@@H]2C(=O)N1CCN(C(=O)C2CC2)CC1 12.2%
O=C(CNC(=O)c1n[nH]c2ccccc12)Nc1cc(Cl)ccc1Cl 13.9%
COC(=O)c1ccc(NC(=S)NCCc2cccc(C)c2)cc1 3.66%
O=C(CSc1n[nH]c(-c2ccccc2)n1)Nc1ccccc1O -23.6%
CC1(C(=O)Nc2ccc3c(c2)OCCO3)CCN1C(=O)C1(c2ccc(Cl)cc2)CC1 (centres undefined) -20.4%
CCOC(=O)c1c(CN2CCN(C)CC2)n(C)c2cc(Br)c(OC)cc12 -0.959%
CC(=O)N(C)C1(c2nnnn2CCOC(=O)Nc2ccc(Cl)cc2)CCCCC1 -1.62%
O=C1[C@@H]2C(Cc3ccc(O)cc3)NC3(C(=O)Nc4ccc(F)cc43)[C@@H]2C(=O)N1c1ccccc1 (some centres undefined) -19.7%
CCC(=O)Nc1ccc(-c2cc3ccccc3oc2=O)cc1 17% [at 6.8 µM]
O=C1NC(Cc2ccc(O)cc2)c2nc3cc(Cl)ccc3c(=O)n2-c2ncccc21 (centres undefined) -7.67%
CCOC(=O)c1c(CN2CCOCC2)n(-c2ccccc2)c2ccc(O)cc12 -4.1%
CCOC(=O)c1oc2cccc(O)c2c1CN(Cc1ccccc1)C(C)=O 9.38%
COc1cc(C(=O)N2CCN(C/C=C/c3ccccc3)CC2)cc(OC)c1OC 21.3%
NC(=O)c1ccc(NC(=O)COC(=O)c2ccc(Br)c(S(=O)(=O)N3CCOCC3)c2)cc1 0.252%
CCOC(=O)C1=C(c2ccccc2)N=c2s/c(=C\c3cccc(O)c3)c(=O)n2C1c1cccs1 (centres undefined) -4.87%

— PubChem BioAssay AID602350 (Broad Institute, 2012)
